The values below come from PubChem BioAssay (NCI).

Assay [1] can be described thus: NCI Yeast Anticancer Drug Screen. Data for the rad50 strain (AID 155).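 Further: 0% = growth of vehicle-only cultures of the same strain.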 Particulars: S. cerevisiae rad50 strain growth inhibition, stronger effect = higher value. The essentials:
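Inhibition values express reduced yeast growth in compound-treated cultures relative to vehicle-treated controls.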

A short description of assay [2]: NCI Yeast Anticancer Drug Screen. Data for the mec2-1 strain (AID 157). To be noted: S. cerevisiae mec2-1 strain, stronger effect = higher value. The essentials: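 Vehicle-treated cultures served as reference for growth inhibition of compound-exposed mec2-1 yeast.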
A short description of assay [3]: NCI Yeast Anticancer Drug Screen. Data for the sgs1 mgt1 strain (AID 161).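 Further: 0% = growth of cultures given vehicle only.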 Particulars: S. cerevisiae sgs1 mgt1 strain, stronger effect = higher value. The essentials: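 Mutant yeast exposed to compound; growth scored against vehicle-only wells.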
Assay [4] can be described thus: NCI Yeast Anticancer Drug Screen. Data for the cln2 rad14 strain (AID 165).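 Further: 0% = growth equal to vehicle treated cultures.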 Particulars: S. cerevisiae cln2 rad14 strain, stronger effect = higher value. In outline:
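Each compound was tested on cln2 rad14 yeast. Inhibition of growth was calculated against vehicle-exposed controls.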

Assay [5] in a line: NCI Yeast Anticancer Drug Screen. Data for the bub3 strain (AID 167). To be noted: S. cerevisiae bub3 mutant strain, stronger effect = higher value. The essentials: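 Steps: expose the mutant yeast strain to compound; grow alongside vehicle-treated cultures; measure growth; express inhibition against the vehicle cultures.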
Assay [6] can be described thus: NCI Yeast Anticancer Drug Screen. Data for the mlh1 rad18 strain (AID 175). Particulars: S. cerevisiae mlh1 rad18 strain growth inhibition, stronger effect = higher value. In outline: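 Vehicle-treated cultures served as the reference for growth inhibition in a yeast strain carrying DNA damage repair alterations exposed to each compound.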
The mark [7] stands for this setting: at 5.0 µM (retest, dose inferred, filed as 0.5).
The mark [8] stands for this setting: at 50.0 µM (retest, dose inferred, filed as 5.0).

This is part of a sample that, as a whole, favours compounds with a hit. Of some 79,000 tested, about 15% had one in any assay. Unmarked numbers belong to inactive results. Active and inactive are the calls of the source. No stated cut-off is given here; in the data, active means growth inhibition above about 70%; inactive means the rest.

As to `Cn1nc(-c2ccc3c(c2)OCO3)[n+]([O-])c2c(=O)n(C)c(=O)nc1-2`, the growth inhibition in assay [1] (setting [7]) was -2%; in assay [1] (setting [8]), 79% (active); in assay [1] (at 50.0 µM) it was 99.2% (active); in assay [2] (setting [7]) it was -7%; in assay [2] (setting [8]) it was 97% (active); in assay [2] (at 50.0 µM), 99.7% (active). Moreover, the growth inhibition in assay [3] (setting [7]) was 0%; in assay [3] (setting [8]), 98% (active); in assay [3] (at 50.0 µM) it was 99.5% (active); in assay [4] (setting [7]) it was -6%; in assay [4] (setting [8]) it was 97% (active); in assay [4] (at 50.0 µM), 98.2% (active). Further, the growth inhibition in assay [5] (setting [7]) was -8%; in assay [5] (setting [8]), 96% (active); in assay [5] (at 50.0 µM), 99.4% (active); in assay [6] (setting [7]), -7%; in assay [6] (setting [8]) it was 97% (active); in assay [6] (at 50.0 µM), 99.5% (active).
On to `O=c1c2ccccc2ncn1Cc1ccccc1[N+](=O)[O-]`, for which the growth inhibition was -2% in assay [1] (setting [7]); 14% in assay [1] (setting [8]); -31.8% in assay [1] (at 50.0 µM); -2% in assay [2] (setting [7]); 7% in assay [2] (setting [8]); -9.1% in assay [2] (at 50.0 µM). Also, the growth inhibition in assay [3] (setting [7]) is 0%; in assay [3] (setting [8]), 23%; in assay [3] (at 50.0 µM), -7%; in assay [4] (setting [7]), -11%; in assay [4] (setting [8]), -17%; in assay [4] (at 50.0 µM), 73.3% (active). For the same compound, the growth inhibition in assay [5] (setting [7]) was -1%; in assay [5] (setting [8]) it was 42%; in assay [5] (at 50.0 µM), 26.2%; in assay [6] (setting [7]) it was 0%; in assay [6] (setting [8]), 18%; in assay [6] (at 50.0 µM) it was -6.15%.
With `CC(C)(C)OC(=O)CSC#N`, the growth inhibition is 11% in assay [1] (setting [7]); 93% (active) in assay [1] (setting [8]); 67.3% in assay [1] (at 50.0 µM); 16% in assay [2] (setting [7]); 95% (active) in assay [2] (setting [8]); 66.2% in assay [2] (at 50.0 µM). Further, the growth inhibition in assay [3] (setting [7]) was 9%; in assay [3] (setting [8]), 96% (active); in assay [3] (at 50.0 µM), 90.5% (active); in assay [4] (setting [7]), 8%; in assay [4] (setting [8]), 39%; in assay [4] (at 50.0 µM), 3.75%. Also, the growth inhibition in assay [5] (setting [7]) was 12%; in assay [5] (setting [8]) it was 94% (active); in assay [5] (at 50.0 µM), 69.2%; in assay [6] (setting [7]) it was 15%; in assay [6] (setting [8]), 92% (active); in assay [6] (at 50.0 µM) it was 55.5%.
Consider `O=[N+]([O-])c1c(Cl)ccc2nsnc12`, for which the growth inhibition in assay [1] (setting [7]) is 24%; in assay [1] (setting [8]) it was 97% (active); in assay [1] (at 50.0 µM), 99.4% (active); in assay [2] (setting [7]), -27%; in assay [2] (setting [8]), 97% (active); in assay [2] (at 50.0 µM), 99.2% (active). Besides, the growth inhibition was -14% in assay [3] (setting [7]); 98% (active) in assay [3] (setting [8]); 98.8% (active) in assay [3] (at 50.0 µM); -56% in assay [4] (setting [7]); 84% (active) in assay [4] (setting [8]); 98.6% (active) in assay [4] (at 50.0 µM). For the same compound, the growth inhibition in assay [5] (setting [7]) is -49%; in assay [5] (setting [8]) it was 96% (active); in assay [5] (at 50.0 µM), 98.5% (active); in assay [6] (setting [7]), -50%; in assay [6] (setting [8]), 97% (active); in assay [6] (at 50.0 µM) it was 99% (active).
Regarding `Cc1ccc2[nH]c3cc4ccncc4cc3c2c1`, the growth inhibition in assay [1] (setting [7]) was -127%; in assay [1] (setting [8]) it was 95% (active); in assay [1] (at 50.0 µM), 48.5%; in assay [2] (setting [7]) it was 30%; in assay [2] (setting [8]) it was 95% (active); in assay [2] (at 50.0 µM) it was 98.6% (active). For the same compound, the growth inhibition in assay [3] (setting [7]) is -15%; in assay [3] (setting [8]), 94% (active); in assay [3] (at 50.0 µM), 3.7%; in assay [4] (setting [7]), 35%; in assay [4] (setting [8]), 96% (active); in assay [4] (at 50.0 µM) it was 96.7% (active). The growth inhibition in assay [5] (setting [7]) was 47%; in assay [5] (setting [8]) it was 96% (active); in assay [5] (at 50.0 µM) it was 97.2% (active); in assay [6] (setting [7]), 40%; in assay [6] (setting [8]), 95% (active); in assay [6] (at 50.0 µM), 49.9%.
For the compound `O=[N+]([O-])C(/C=C(\Cl)n1nnc2ccccc21)=C(/Cl)n1nnc2ccccc21`, the growth inhibition in assay [1] (setting [7]) is 25%; in assay [1] (setting [8]), 36%; in assay [1] (at 50.0 µM) it was -1.95%; in assay [2] (setting [7]), 17%; in assay [2] (setting [8]), 18%; in assay [2] (at 50.0 µM), -3.7%. In addition, the growth inhibition in assay [3] (setting [7]) was 13%; in assay [3] (setting [8]), 26%; in assay [3] (at 50.0 µM), 25.2%; in assay [4] (setting [7]), 11%; in assay [4] (setting [8]), 11%; in assay [4] (at 50.0 µM), 13.4%. Moreover, the growth inhibition in assay [5] (setting [7]) is 27%; in assay [5] (setting [8]), 27%; in assay [5] (at 50.0 µM) it was 14.4%; in assay [6] (setting [7]), 22%; in assay [6] (setting [8]), 35%; in assay [6] (at 50.0 µM) it was 17.3%.
In the case of `O=c1cc(-c2cccc(OCc3ccccc3)c2)[nH]c2cc3c(cc12)OCO3`, the growth inhibition in assay [1] (setting [7]) is 19%; in assay [1] (setting [8]), 6%; in assay [1] (at 50.0 µM), 21.3%; in assay [2] (setting [7]), 16%; in assay [2] (setting [8]), 12%; in assay [2] (at 50.0 µM), -21.4%. In addition, the growth inhibition in assay [3] (setting [7]) is 21%; in assay [3] (setting [8]) it was 16%; in assay [3] (at 50.0 µM), 17.1%; in assay [4] (setting [7]) it was 0%; in assay [4] (setting [8]), 11%; in assay [4] (at 50.0 µM), 5.75%. Further, the growth inhibition in assay [5] (setting [7]) was 14%; in assay [5] (setting [8]), 6%; in assay [5] (at 50.0 µM), 19.9%; in assay [6] (setting [7]), 22%; in assay [6] (setting [8]), 10%; in assay [6] (at 50.0 µM) it was -51.5%.
For the compound `CC(C)(C)NC(=S)N/N=C/c1cc(Cl)cc(Cl)c1O`, the growth inhibition in assay [1] (setting [7]) was 65%; in assay [1] (setting [8]) it was 72% (active); in assay [1] (at 50.0 µM) it was 77.1% (active); in assay [2] (setting [7]) it was 64%; in assay [2] (setting [8]), 84% (active); in assay [2] (at 50.0 µM), 90% (active). In addition, the growth inhibition in assay [3] (setting [7]) is 97% (active); in assay [3] (setting [8]) it was 99% (active); in assay [3] (at 50.0 µM), 90.4% (active); in assay [4] (setting [7]), 88% (active); in assay [4] (setting [8]), 93% (active); in assay [4] (at 50.0 µM), 82.7% (active). Also, the growth inhibition was 97% (active) in assay [5] (setting [7]); 98% (active) in assay [5] (setting [8]); 84.7% (active) in assay [5] (at 50.0 µM); 74% (active) in assay [6] (setting [7]); 87% (active) in assay [6] (setting [8]); 80.7% (active) in assay [6] (at 50.0 µM).
